The record followed here is PubChem BioAssay (Tox21).

Where “and” joins values, the source holds several entries; their conditions need not be identical. Equal values may be shown once. Inconclusive results are not listed. Calls of active or inactive are those of the source. Calls follow the shape of the dose curve; as a rule, active = well fitted activation curve with a large enough effect in the repeat runs; inconclusive = weak or mixed curves; inactive = flat fitted curve, though single readings scatter.
% is scaled to controls: 0 for no effect and ±100 for the full control effect; potency is read from the fitted curve at half-maximal effect.

The assay can be described thus: A CellTox Green Cytotoxicity Assay to monitor cytotoxicity in HEK293 cells - 32 hour (AID 1224881). Also: nearly all actives have a fitted effect of over 40% in size. As to conditions: CellTox Green fluorescence; series mostly up to 76.8 µM; cytotoxicity increase: at the top concentration. An excerpt: National Center for Advancing Translational Sciences [NCATS]
NIH Chemical Genomics Center [NCGC]
U.S. Environmental Protection Agency [EPA]
National Institutes of Environmental Health Sciences [NIEHS]
National Toxicology Program [NTP]
Cell-based models are critical for drug discovery. Determining the natural cytotoxic effects resulting from test compounds is an essential research activity. A CellTox Green Cytotoxicity Assay to monitor cytotoxicity in real time of continues cell culture during 40 hours of the compound treatment was used to screen Tox21 10K library compounds in Hek293 cells. CellTox Green Cytotoxicity Assay is a nonlytic, homogeneous, biofluorescent method to measure cytotoxicity in cell culture after experimental manipulation. The assay system uses a proprietary asymmetric cyanine dye that is excluded from viable cells but preferentially stains the dead cell's DNA. […] Viable cells produce no appreciable increases in fluorescence. Therefore, the fluorescence signal produced by the binding interaction with dead cell DNA is proportional to cytotoxicity.
The mixture of Hek293 cell suspension and reagents were dispensed at 600cells/6 ul/well in 1536-well tissue culture treated black solid bottom plates using a Multidrop dispenser. After the assay plates were incubated at a 37 C/5% CO2 incubator for 5 hours, 23 nL of compounds dissolved in DMSO, positive and negative controls was transferred to the assay plate by a pintool work station. The plates were incubated at 37 C for 40 hours. The fluorescence intensity were measured at 0h, 8h, 16h, 24h, 32h and 40h time points using ViewLux plate reader during compound treatment.
On to `CCCC(c1cc(C(C)(C)C)c(O)cc1C)c1cc(C(C)(C)C)c(O)cc1C`, for which the Potency is 49.6 µM (active).
On to `CC(C)(C)CC(C)(C)c1ccc(OCCOCC[N+](C)(C)Cc2ccccc2)cc1`, for which the Potency was 38.9 µM (active) and 21.3 µM (active).
For `CNC(=O)c1ccccc1`, the “cytotoxicity increase” value is 0% (inactive).
For the compound `COc1ccc(CN2CCN(C(c3ccc(F)cc3)c3ccc(F)cc3)CC2)c(OC)c1OC`, the “cytotoxicity increase” value is 13.3% [at 35.3 µM] (inactive).
Still for that read-out and setting: the same measure for `COC(=O)c1cc(Cl)ccc1OC`: -3.41% [at 35.3 µM] (inactive).
On to `Cc1cc(O)c(C(C)(C)C)cc1C(C)(C)C`, for which the Potency was 24.5 µM (active).
For the compound `CCC(C)Nc1ccc(NC(C)CC)cc1` (stereo not given), the Potency was 12.5 µM (active).
Take `CN(C)[C@@H]1C(=O)C(C(N)=O)=C(O)[C@@]2(O)C(=O)C3=C(O)c4c(O)cccc4C[C@H]3C[C@@H]12`: the “cytotoxicity increase” value was -13% [at 35.3 µM] (inactive).
Turning to `Cc1cc(O)c2ccccc2c1O`, the Potency is 9.52 µM (active).
Turning to `CC(C)c1ccc2c(c1)CC[C@H]1[C@](C)(CN)CCC[C@]21C`, the Potency was 19.5 µM (active).
Take `Oc1cccc(-c2c3nc(c(-c4cccc(O)c4)c4ccc([nH]4)c(-c4cccc(O)c4)c4nc(c(-c5cccc(O)c5)c5ccc2[nH]5)CC4)C=C3)c1`: the “cytotoxicity increase” value was 0.674% [at 35.3 µM] (inactive).
Take `O=C(O)c1ccc(Cl)c(Cl)c1`: the “cytotoxicity increase” value is -4.63% (inactive).
Still for that read-out and setting: the same measure for `Cc1cccc(S(=O)(=O)O)c1C`: -18.1% (inactive); for `CCCCN(CCCC)C(=O)N(CCCC)CCCC`: -13.2% (inactive).
`N=C1C=CC(=C(c2ccc(N)cc2)c2ccc(N)cc2)C=C1`: the “cytotoxicity increase” value is -15.4% (inactive).
With `C1CCCC1`, the “cytotoxicity increase” value was 0.699% (inactive).
For `O=C(Nc1cccc([N+](=O)[O-])c1)c1cc2ccccc2cc1O`, the “cytotoxicity increase” value is 11.1% (inactive).
With `Cc1cc(CCN2CCN(c3nsc4ccccc34)CC2)cc2c1NC(=O)CC2(C)C`, the Potency was 49 µM (active).
As to `CCCCCCCCn1sc(Cl)c(Cl)c1=O`, the Potency was 1.23 µM (active).
For `CCCCCCCCCOC(=O)c1ccc(O)cc1`, the Potency is 38.3 µM (active).
On the same count and under the same terms, the same measure for `S=c1[nH]c2ccccc2s1`: 49 µM (active); for `N/C(=N\N=C\c1ccc(Cl)cc1)N/N=C/c1ccc(Cl)cc1`: 23.9 µM (active); for `Oc1ccc(N=Nc2ccccc2)cc1`: 44.2 µM (active).
Turning to `CCCCCCCCCCCCc1ccc(O)cc1`, the Potency is 49 µM (active).
As for `O=C1C=CC(=O)N1`, the Potency was 17.8 µM (active).
For the compound `N=C1N=C(N)c2cc3ccccc3cc21`, the Potency is 54.9 µM (active).
With `Oc1ccc2cc(SSc3ccc4cc(O)ccc4c3)ccc2c1`, the Potency is 43.7 µM (active) and 19.5 µM (active).
As for `CN(C)[C@@H]1C(=O)C(C(N)=O)=C(O)[C@@]2(O)C(=O)C3=C(O)c4c(O)ccc(Cl)c4[C@@H](O)[C@H]3C[C@@H]12`, the “cytotoxicity increase” value is 19.2% [at 35.3 µM] (inactive).
Regarding `CC(C)(C)c1ccc(C(=O)O)cc1`, the “cytotoxicity increase” value is -1.98% (inactive).
Regarding `C[C@]12CCC(=O)C=C1CC[C@@H]1[C@@H]2[C@@H](O)C[C@@]2(C)[C@H]1CC[C@]2(O)C(=O)COC(=O)CCC(=O)O`, the “cytotoxicity increase” value is 2.94% [at 35.3 µM] (inactive).
With `COc1cc(/C=C/C(=O)O[C@H]2CC[C@]34C[C@]35CC[C@]3(C)[C@@H]([C@H](C)CCC=C(C)C)CC[C@@]3(C)[C@@H]5CC[C@H]4C2(C)C)ccc1O`, the “cytotoxicity increase” value was -17.6% [at 35.3 µM] (inactive).
Regarding `CC(=O)S[C@@H]1CC2=CC(=O)CC[C@]2(C)[C@H]2CC[C@@]3(C)[C@@H](CC[C@@]34CCC(=O)O4)[C@H]12`, the “cytotoxicity increase” value is 8.15% (inactive).
Turning to `O=C(NO)C1(NS(=O)(=O)c2ccc(Oc3ccc(F)cc3)cc2)CCOCC1`, the “cytotoxicity increase” value is 1.79% (inactive).
For `C/C=C(\C)C(=O)OCc1ccccc1`, the “cytotoxicity increase” value was 21.5% (inactive).
In the case of `CC(C)=CCOc1ccc(/C=C/C(=O)c2ccc(OCC=C(C)C)cc2OCC(=O)O)cc1`, the “cytotoxicity increase” value is -2.05% [at 35.3 µM] (inactive).
As to `CCCCCCCCNC(C)C(O)c1ccc(SC(C)C)cc1` (stereo not given), the Potency was 16.9 µM (active).
For `CCOc1nc2cccc(C(=O)OC(C)OC(=O)OC3CCCCC3)c2n1Cc1ccc(-c2ccccc2-c2nn[nH]n2)cc1` (stereo not given), the Potency is 30.9 µM (active).
Regarding `CCN(CC)CCCC(C)Nc1c2ccc(Cl)cc2nc2ccc(OC)cc12` (stereo not given), the Potency was 7.56 µM (active).
For the compound `CC[C@H]1O[C@]2(CC[C@@H]1C)C[C@@H]1C[C@@H](C/C=C(\C)C[C@@H](C)/C=C/C=C3\CO[C@@H]4[C@H](O)C(C)=C[C@@H](C(=O)O1)[C@]34O)O2`, the Potency was 48.5 µM (active).
As to `O=C(c1ccc(F)cc1)C1CCN(CCn2c(=O)[nH]c3ccccc3c2=O)CC1`, the “cytotoxicity increase” value was 4.96% [at 35.3 µM] (inactive).
